ATG4B inh: ATG4B (human) cysteine protease inhibition; ATG4B cleavage of LC3-PLA2, NBD-HPC fluorescence, 1 h; inhibition, % at 8.33 µM; hit rate 0.51% among 340,000; in the data active means inhibition above about 40%
DAGLB inhibitor: diacylglycerol lipase beta (human) inhibition | hit rate 0.059% among 340,000 | inhibition, % at 5.17 µM | HEK293T DAGLB membrane lysate, EnzChek fluorogenic substrate | Q8NCG7 | AID 504411; in the data active means inhibition above about 34%;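 further: 0% = enzyme with vehicle and 100% = wells lacking enzyme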
Target sequence (Q8NCG7 whole entry, looked up): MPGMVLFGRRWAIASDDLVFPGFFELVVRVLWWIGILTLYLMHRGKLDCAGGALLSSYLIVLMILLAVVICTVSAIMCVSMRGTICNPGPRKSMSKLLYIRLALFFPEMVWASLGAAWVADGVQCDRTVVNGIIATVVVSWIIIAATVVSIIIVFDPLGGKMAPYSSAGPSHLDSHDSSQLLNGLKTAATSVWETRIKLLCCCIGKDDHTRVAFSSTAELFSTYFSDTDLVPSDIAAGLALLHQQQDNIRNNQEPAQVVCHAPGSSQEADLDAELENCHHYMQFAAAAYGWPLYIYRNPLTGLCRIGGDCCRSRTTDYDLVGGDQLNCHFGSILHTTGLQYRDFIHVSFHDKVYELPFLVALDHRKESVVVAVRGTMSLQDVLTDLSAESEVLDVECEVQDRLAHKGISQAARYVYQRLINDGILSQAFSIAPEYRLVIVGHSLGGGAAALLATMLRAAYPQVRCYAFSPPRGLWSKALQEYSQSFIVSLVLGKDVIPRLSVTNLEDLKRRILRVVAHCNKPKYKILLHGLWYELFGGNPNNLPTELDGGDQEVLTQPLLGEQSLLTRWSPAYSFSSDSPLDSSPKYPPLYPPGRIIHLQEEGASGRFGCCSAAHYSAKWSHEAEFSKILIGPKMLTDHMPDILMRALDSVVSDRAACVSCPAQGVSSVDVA
PAFAH1B3 FP inh: blocks human PAF acetylhydrolase 1B catalytic subunit 3 | Q15102 | recombinant PAFAH1B3, FP-rhodamine probe, fluorescence polarization | inhibition, % at 3.39 µM | hit rate 0.28% among 340,000 | AID 492972;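 active means inhibition above the screen-wide average of all tested compounds plus 3 SD, cut at about 25% in these data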;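 further: 0% = enzyme with DMSO only and 100% = wells lacking PAFAH1B3 protein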
PAFAH1B2 FP inh: inhibitors of human PAFAH1B2. P68402. recombinant PAFAH1B2, FP-rhodamine activity probe, fluorescence polarization. inhibition, % at 3.39 µM. hit rate 1.2% among 340,000. AID 492953;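 active means inhibition above the mean of all tested compounds plus 3 SD, cut at about 24% in these data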;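 further: 0% = enzyme with DMSO and 100% = wells lacking PAFAH1B2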
PAFAH2 inh: PAFAH2 (human) inhibition; recombinant PAFAH2, FP-rhodamine activity probe, fluorescence polarization; inhibition, % at 3.39 µM; hit rate 0.99% among 340,000; AID 492956;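 active means inhibition above the mean over all tested compounds plus 3 SD, cut at about 30% in these data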;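 further: inhibitors block probe labeling of enzyme so polarization drops; 0% = enzyme with DMSO and 100% = wells lacking PAFAH2 protein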
pPAFAH FP inh: inhibitors of human plasma PAF acetylhydrolase (pPAFAH) | inhibition, % at 3.39 µM | hit rate 1.5% among 330,000 | recombinant pPAFAH, FP-rhodamine probe fluorescence polarization | AID 463082;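 active means inhibition above the mean inhibition across the screen plus 3 SD, cut at about 25% in these data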;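 further: inhibitors block binding of the rhodamine activity-based probe so polarization drops; 0% = enzyme with DMSO and 100% = wells lacking pPAFAH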
PAFAH2 FP conf: confirmation of human PAFAH2 inhibitors; inhibition, % at 3.39 µM; hit rate 65% among 2,300; shares compounds with PAFAH2 inh; recombinant PAFAH2, FP-rhodamine activity probe, fluorescence polarization;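 active means mean inhibition over three repeats above a set limit taken from the earlier primary screen, cut at about 30% in these data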;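 further: inhibitor blocks binding of rhodamine activity probe so polarization falls; 0% = enzyme with DMSO and 100% = wells lacking PAFAH2 protein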
* hit, by the source's call. The list is not random: actives were taken first. Their share in the collection is about 3%.

For CCN(C(=O)COc1cc(=O)n(CC)c2ccccc12)c1cc(Cl)ccc1OC the results were ATG4B inh -2.9, DAGLB inhibitor -1.4, PAFAH1B3 FP inh 14.1, PAFAH1B2 FP inh 6.9, PAFAH2 inh 6.2 and pPAFAH FP inh 0.3.
Screening Cc1ccc(NC(=O)COC(=O)/C=C/c2ccco2)cc1S(=O)(=O)N(C)C returned ATG4B inh -7.3, DAGLB inhibitor 0.2, PAFAH1B3 FP inh 2.2, PAFAH1B2 FP inh 0.3, PAFAH2 inh 69.7*, pPAFAH FP inh 10.8 and PAFAH2 FP conf 77.0*.
Cc1cc(C)n2nc(SCC(=O)N3CCN(c4ccccc4)CC3)nc2n1 was read as ATG4B inh -4.1, DAGLB inhibitor 1.0, PAFAH1B3 FP inh 10.2, PAFAH1B2 FP inh 2.4, PAFAH2 inh 1.9 and pPAFAH FP inh -1.1.
Screening Cc1ccc(/C=C2\SC(=S)N(CCCC(=O)Nc3ccccc3C(=O)O)C2=O)cc1 returned ATG4B inh -5.4, DAGLB inhibitor -0.2, PAFAH1B3 FP inh 2.7, PAFAH1B2 FP inh 18.8, PAFAH2 inh 29.5 and pPAFAH FP inh 1.0.
For CCOc1ncccc1C(=O)OCC(=O)Nc1cc(S(=O)(=O)N2CCOCC2)ccc1C the results were ATG4B inh -7.8, DAGLB inhibitor 2.3, PAFAH1B3 FP inh -0.5, PAFAH1B2 FP inh -2.7, PAFAH2 inh 41.7*, pPAFAH FP inh 8.4 and PAFAH2 FP conf 38.9*.
`CN(Cc1nccs1)C(=O)C1CCC(=O)N(CCCc2ccccc2)C1` (stereo not drawn) gave ATG4B inh 0.1, DAGLB inhibitor -1.3, PAFAH1B3 FP inh 5.3, PAFAH1B2 FP inh -1.3, PAFAH2 inh 30.8* and PAFAH2 FP conf 19.6.
Screening O=C(Cc1ccc(Cl)cc1)N1CCc2ccccc2C1 returned ATG4B inh -1.3, DAGLB inhibitor -3.4, PAFAH1B3 FP inh 0.2, PAFAH1B2 FP inh 6.4, PAFAH2 inh -0.4 and pPAFAH FP inh 7.7.
CC(=O)Nc1ccc(S(=O)(=O)NCCc2c[nH]c3ccc(C)cc23)cc1 was read as ATG4B inh -6.3, DAGLB inhibitor -2.5, PAFAH1B3 FP inh -0.2, PAFAH1B2 FP inh 0.1 and PAFAH2 inh -3.6.
`COc1cc(NC(=O)COC(=O)c2ccccc2SCC(=O)N2CCCC2)cc(OC)c1` gave ATG4B inh -1.0, DAGLB inhibitor 2.6, PAFAH1B3 FP inh 4.4, PAFAH1B2 FP inh 7.8, PAFAH2 inh 41.7*, pPAFAH FP inh 3.8 and PAFAH2 FP conf 23.6.
Screening CC(=O)N1CCN(c2nc(C)nc3sc4c(c23)CCC(C)C4)CC1 (stereo not drawn) returned ATG4B inh -12.8, DAGLB inhibitor 0.0, PAFAH1B3 FP inh -7.6, PAFAH1B2 FP inh 0.7, PAFAH2 inh 30.2*, pPAFAH FP inh 3.4 and PAFAH2 FP conf 14.1.
`O=C(C1CCCN(c2ncnc3c2nc2n3CCCCC2)C1)N1CCN(c2ccc(Cl)cc2)CC1` (stereo not drawn) gave ATG4B inh 7.6, DAGLB inhibitor -2.5, PAFAH1B3 FP inh 9.6, PAFAH1B2 FP inh 2.2, PAFAH2 inh 0.3 and pPAFAH FP inh 7.7.
`CC(C)=C1C(=O)NN(c2ccc(F)c(Cl)c2)C1=O` gave ATG4B inh 16.5, DAGLB inhibitor 23.1, PAFAH1B3 FP inh 0.0, PAFAH1B2 FP inh 2.0, PAFAH2 inh 10.2 and pPAFAH FP inh 23.3.
Screening COc1ccc(/C=C/C(=O)OCC(=O)NCc2ccco2)cc1OC returned ATG4B inh 4.0, DAGLB inhibitor -1.3, PAFAH1B3 FP inh 6.9, PAFAH1B2 FP inh -0.5, PAFAH2 inh 48.8*, pPAFAH FP inh 4.8 and PAFAH2 FP conf 38.5*.
For C=CCn1c(C)cc(C(=O)COC(=O)/C=C/c2cccc(OC)c2)c1C the results were ATG4B inh 1.7, DAGLB inhibitor -7.5, PAFAH1B3 FP inh 7.8, PAFAH1B2 FP inh 2.1, PAFAH2 inh 54.7*, pPAFAH FP inh 10.4 and PAFAH2 FP conf 45.7*.
Screening CC(=O)Nc1ccc(-c2csc(NC(=O)CCNC(=O)c3ccco3)n2)cc1 returned ATG4B inh -3.7, DAGLB inhibitor 0.4, PAFAH1B3 FP inh 8.1, PAFAH1B2 FP inh -1.3, PAFAH2 inh 3.1 and pPAFAH FP inh -0.5.
`O=C(COC(=O)c1ccc(OC(F)F)cc1)Nc1cccc(S(=O)(=O)NC2=NCCC2)c1` gave ATG4B inh -25.1, DAGLB inhibitor -1.3, PAFAH1B3 FP inh 10.1, PAFAH1B2 FP inh -1.1, PAFAH2 inh 31.4*, pPAFAH FP inh 1.4 and PAFAH2 FP conf 18.6.
For CCn1c(C)nc2cc(C(=O)OC(C(F)(F)C(F)F)C(F)(F)C(F)F)ccc21 the results were ATG4B inh -6.3, DAGLB inhibitor -2.5, PAFAH1B3 FP inh 7.2, PAFAH1B2 FP inh 14.0, PAFAH2 inh 89.7*, pPAFAH FP inh 24.5 and PAFAH2 FP conf 79.5*.
Screening Cc1ccccc1OCC(=O)NNC(=S)NC(=O)c1ccccc1[N+](=O)[O-] returned ATG4B inh -14.7, DAGLB inhibitor 7.0, PAFAH1B3 FP inh 0.8, PAFAH1B2 FP inh 7.9, PAFAH2 inh 1.5 and pPAFAH FP inh 9.2.
For CN(CC(=O)Nc1ccc(F)cc1)C(=O)COC(=O)c1nc(Cl)ccc1Cl the results were DAGLB inhibitor 2.3.
Screening COc1ccc2oc(C(=O)OCC(=O)NC3CCCCC3)c(C)c2c1 returned ATG4B inh 0.9, DAGLB inhibitor -4.7, PAFAH1B3 FP inh -5.4, PAFAH1B2 FP inh 2.4, PAFAH2 inh 63.7*, pPAFAH FP inh 13.7 and PAFAH2 FP conf 57.1*.
Screening CCS(=O)(=O)c1ccc(O)c(NC(=O)/C=C/c2ccccc2)c1 returned ATG4B inh 5.7, DAGLB inhibitor 1.4, PAFAH1B3 FP inh 7.8, PAFAH1B2 FP inh 3.7, PAFAH2 inh 74.7*, pPAFAH FP inh 17.5 and PAFAH2 FP conf 73.2*.
For Cc1ccc(NC(=O)COC(=O)c2ccc3c(c2)OCCO3)cc1S(=O)(=O)N1CCOCC1 the results were ATG4B inh -7.0, DAGLB inhibitor 0.8, PAFAH1B3 FP inh 3.6, PAFAH1B2 FP inh -2.2, PAFAH2 inh 80.8*, pPAFAH FP inh 9.3 and PAFAH2 FP conf 73.7*.
CCOc1ncccc1C(=O)OCC(=O)Nc1ccc(C)c(S(=O)(=O)N2CCOCC2)c1 was read as ATG4B inh 2.1, DAGLB inhibitor 3.4, PAFAH1B3 FP inh 9.1, PAFAH1B2 FP inh -5.4, PAFAH2 inh 75.4*, pPAFAH FP inh 12.7 and PAFAH2 FP conf 75.6*.
For Cc1ccnc(SC2CC(=O)N(c3ccc(F)cc3)C2=O)n1 (stereo not drawn) the results were ATG4B inh -2.5, DAGLB inhibitor 0.4, PAFAH1B3 FP inh 5.9, PAFAH1B2 FP inh 5.8, PAFAH2 inh -1.8 and pPAFAH FP inh -1.0.
`CC1CCc2sc(C(=O)OCC(=O)NC(C)C)cc2C1` (stereo not drawn) gave ATG4B inh -6.5, DAGLB inhibitor 0.9, PAFAH1B3 FP inh -2.6, PAFAH1B2 FP inh 1.3, PAFAH2 inh 31.0*, pPAFAH FP inh -0.8 and PAFAH2 FP conf 28.9.

Bioassay records (PubChem)
